About 2,000 (36%) of roughly 5,500 compounds were called active. Another 18% or so got no clear call; they are omitted. Cut-off read from the data, not from the text of the source: active = normalized growth mostly below about 0.91 (no sharp cut-off); inconclusive = no clear call, values can overlap the other calls; inactive = mostly above about 0.92. Some of the results follow.
Experiment: chemical genetic growth profiling, strain panel (AID 1159580);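 note: tested at 20 µM; growth read once vehicle control cultures reached saturation at 30 °C; 1 = growth at the plate median or of vehicle wells; lower values mean less growth of the strain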
Settings: growth OD

Measured: normalized growth

CC(=O)O[C@H]1CC[C@@]2(C)C(=CCC3C2CC[C@@]2(C)C3CC[C@@H]2C(C)CCCC(C)C)C1 (stereo partly drawn)
inactive: S. cerevisiae deletion strains, locus YJR066W, strain TOR1, active compounds read low 0.96 | S. cerevisiae deletion strains, locus YKL009W, strain mrt4, active compounds read low 1.05 | S. cerevisiae deletion strains, locus YKL068W, active compounds read low 1 | S. cerevisiae deletion strains, locus YKL085W, strain MDH1 (second series), active compounds read low 1.01 | S. cerevisiae deletion strains, locus YKL085W, strain MDH1, active compounds read low 1.01 | S. cerevisiae deletion strains, locus YKL160W, strain elf1, active compounds read low 0.997 | S. cerevisiae deletion strains, locus YKL190W, strain CNB1, active compounds read low 1.01 | S. cerevisiae deletion strains, locus YKR001C, strain vps1, active compounds read low 1.06 | S. cerevisiae deletion strains, locus YKR026C, strain gcn3, active compounds read low 0.991 | S. cerevisiae deletion strains, locus YKR091W, strain srl3, active compounds read low 0.998 | S. cerevisiae deletion strains, locus YLL001W, strain dnm1, active compounds read low 0.997 | S. cerevisiae deletion strains, locus YLL026W, active compounds read low 0.995 | S. cerevisiae deletion strains, locus YLL041C, strain sdh2, active compounds read low 0.995 | S. cerevisiae deletion strains, locus YLR027C, strain aat2, active compounds read low 0.979 | S. cerevisiae deletion strains, locus YLR039C, strain RIC1, active compounds read low 1.08 | S. cerevisiae deletion strains, locus YLR058C, strain SHM2, active compounds read low 1.01 | S. cerevisiae deletion strains, locus YLR102C, strain apc9, active compounds read low 1.01 | S. cerevisiae deletion strains, locus YLR113W, strain HOG1, active compounds read low 0.95 | S. cerevisiae deletion strains, locus YLR221C, strain rsa3, active compounds read low 0.979 | S. cerevisiae deletion strains, locus YLR258W, strain gsy2, active compounds read low 1.01 | S. cerevisiae deletion strains, locus YLR262C, strain YPT6 (second series), active compounds read low 1.01 | S. cerevisiae deletion strains, locus YLR262C, strain YPT6, active compounds read low 1.14 | S. cerevisiae deletion strains, locus YLR268W, strain sec22, active compounds read low 1.03 | S. cerevisiae deletion strains, locus YLR320W, strain mms22, active compounds read low 0.98 | S. cerevisiae deletion strains, locus YLR330W, strain CHS5, active compounds read low 1.02 | S. cerevisiae deletion strains, locus YLR342W, strain FKS1 (second series), active compounds read low 1.07 | S. cerevisiae deletion strains, locus YLR342W, strain FKS1, active compounds read low 0.994 | S. cerevisiae deletion strains, locus YLR357W, strain rsc2, active compounds read low 0.985 | S. cerevisiae deletion strains, locus YLR370C, strain arc18, active compounds read low 0.991 | S. cerevisiae deletion strains, locus YLR371W, strain rom2, active compounds read low 1.02 | S. cerevisiae deletion strains, locus YLR384C, strain iki3, active compounds read low 1.01 | S. cerevisiae deletion strains, locus YLR418C, strain cdc73, active compounds read low 1.04 | S. cerevisiae deletion strains, locus YML016C, strain PPZ1, active compounds read low 1.01 | S. cerevisiae deletion strains, locus YML032C, strain rad52, active compounds read low 1.02 | S. cerevisiae deletion strains, locus YML120C, strain ndi1, active compounds read low 1 | S. cerevisiae deletion strains, locus YML124C, strain tub3, active compounds read low 1.02 | S. cerevisiae deletion strains, locus YMR058W, strain fet3, active compounds read low 0.913 | S. cerevisiae deletion strains, locus YMR078C, strain ctf18, active compounds read low 1.02 | S. cerevisiae deletion strains, locus YMR125W, strain sto1, active compounds read low 0.995 | S. cerevisiae deletion strains, locus YMR129W, active compounds read low 0.997 | S. cerevisiae deletion strains, locus YMR205C, strain PFK2, active compounds read low 1 | S. cerevisiae deletion strains, locus YMR223W, strain ubp8, active compounds read low 1.03 | S. cerevisiae deletion strains, locus YMR231W, strain pep5, active compounds read low 0.965 | S. cerevisiae deletion strains, locus YMR307W, strain GAS1, active compounds read low 1.03 | S. cerevisiae deletion strains, locus YNL067W, strain RPL9B, active compounds read low 1.02 | S. cerevisiae deletion strains, locus YNL071W, strain lat1, active compounds read low 0.999 | S. cerevisiae deletion strains, locus YNL128W, strain TEP1, active compounds read low 1.02 | S. cerevisiae deletion strains, locus YNL153C, strain GIM3, active compounds read low 1.02 | S. cerevisiae deletion strains, locus YNL183C, strain NPR1, active compounds read low 0.906 | S. cerevisiae deletion strains, locus YNL209W, strain ssb2, active compounds read low 0.999 | S. cerevisiae deletion strains, locus YNL233W, strain BNI4, active compounds read low 1 | S. cerevisiae deletion strains, locus YNL248C, strain rpa49, active compounds read low 1 | S. cerevisiae deletion strains, locus YNL250W, strain rad50, active compounds read low 1.02 | S. cerevisiae deletion strains, locus YNL271C, strain bni1, active compounds read low 1.04 | S. cerevisiae deletion strains, locus YNL298W, strain CLA4, active compounds read low 1.02 | S. cerevisiae deletion strains, locus YNL307C, strain MCK1, active compounds read low 1.03 | S. cerevisiae deletion strains, locus YNL322C, strain KRE1 (second series), active compounds read low 0.989 | S. cerevisiae deletion strains, locus YNR049C, strain mso1, active compounds read low 0.988 | S. cerevisiae deletion strains, locus YNR052C, strain pop2, active compounds read low 1.02 | S. cerevisiae deletion strains, locus YOL012C, strain htz1 0.984 | S. cerevisiae deletion strains, locus YOL147C, strain pex11, active compounds read low 1.02 | S. cerevisiae deletion strains, locus YOR001W, strain rrp6, active compounds read low 0.974 | S. cerevisiae deletion strains, locus YOR061W, strain CKA2, active compounds read low 1.01 | S. cerevisiae deletion strains, locus YOR069W, strain VPS5, active compounds read low 1.01 | S. cerevisiae deletion strains, locus YOR070C, strain gyp1, active compounds read low 0.989 | S. cerevisiae deletion strains, locus YOR080W, strain dia2, active compounds read low 0.983 | S. cerevisiae deletion strains, locus YOR083W, strain WHI5, active compounds read low 1.01 | S. cerevisiae deletion strains, locus YOR106W, strain vam3, active compounds read low 1.04 | S. cerevisiae deletion strains, locus YOR136W, strain idh2, active compounds read low 1.03 | S. cerevisiae deletion strains, locus YOR144C, strain elg1, active compounds read low 1.02 | S. cerevisiae deletion strains, locus YOR184W, strain ser1, active compounds read low 1.02 | S. cerevisiae deletion strains, locus YOR231W, strain MKK1, active compounds read low 0.972 | S. cerevisiae deletion strains, locus YOR265W, strain rbl2, active compounds read low 0.995 | S. cerevisiae deletion strains, locus YOR270C, strain vph1, active compounds read low 1.04 | S. cerevisiae deletion strains, locus YOR290C, strain snf2, active compounds read low 1 | S. cerevisiae deletion strains, locus YOR316C, strain cot1, active compounds read low 1.02 | S. cerevisiae deletion strains, locus YPL051W, strain arl3, active compounds read low 0.982 | S. cerevisiae deletion strains, locus YPL078C, strain atp4, active compounds read low 1.01 | S. cerevisiae deletion strains, locus YPL106C, strain sse1, active compounds read low 0.975 | S. cerevisiae deletion strains, locus YPL240C, strain hsp82, active compounds read low 1 | S. cerevisiae deletion strains, locus YPL241C, strain CIN2, active compounds read low 1.01 | S. cerevisiae deletion strains, locus YPL256C, strain CLN2, active compounds read low 0.964 | S. cerevisiae deletion strains, locus YPR119W, strain clb2, active compounds read low 1.01 | S. cerevisiae deletion strains, locus YPR141C, strain kar3, active compounds read low 1.02 | S. cerevisiae deletion strains, locus YPR163C, strain tif3, active compounds read low 1.04 | S. cerevisiae deletion strains, locus YPR167C, strain met16, active compounds read low 1.03 | S. cerevisiae deletion strains, strain wtn01, active compounds read low 1.04 | S. cerevisiae strains, strain wild type, active compounds read low 1.01

Source: PubChem BioAssay AID1159580 (chemical genetic matrix, 2015)
